Rows were chosen to be rich in hits. Some 5.3% of all compounds tested hit in one or more screens of this group.
JMJD2E inh: qHTS Assay for Inhibitors of Human Jumonji Domain Containing 2E (JMJD2E); Potency, µM (top dose mostly 57.1 µM), inactives show at the highest dose activity change, negative = inhibition, hits mostly inhibitors; AID 2147, 2009; JMJD2E catalytic domain, FDH-coupled NADH fluorescence (FDH is formaldehyde dehydrogenase); 1.6% of 230,000 active; active = well fitted inhibition curve with a large enough effect, not every such curve was filed as active; inconclusive = small, poorly fitted or top-dose-only effect, or another doubt; inactive = no such curve, though single readings can be large or run the other way;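 note: potency is the fitted concentration of half-maximal effect; 0% = wells with enzyme and -100% = buffer wells without enzyme; nearly all actives have a fitted effect of over 50% in size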
Target sequence (B2RXH2 1-337 limits assumed): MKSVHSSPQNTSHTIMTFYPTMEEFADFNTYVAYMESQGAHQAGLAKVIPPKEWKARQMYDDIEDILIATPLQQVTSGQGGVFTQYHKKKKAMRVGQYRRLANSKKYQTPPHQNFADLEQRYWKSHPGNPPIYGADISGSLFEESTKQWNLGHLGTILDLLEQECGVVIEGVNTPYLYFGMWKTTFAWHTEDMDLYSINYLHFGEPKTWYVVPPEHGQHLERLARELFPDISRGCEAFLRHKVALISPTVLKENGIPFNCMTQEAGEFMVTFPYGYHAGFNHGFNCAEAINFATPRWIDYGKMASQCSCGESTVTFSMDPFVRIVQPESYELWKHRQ
Tau fibril ThT: qHTS for Inhibitors of Tau Fibril Formation, Thioflavin T Binding; recombinant tau K18 P301L, heparin-induced fibrillization, ThT fluorescence; Potency, µM (titrated, usually from 57.4 µM), without a hit: at the top dose activity, negative = inhibition, most hits filed as inhibitors; 2.1% of 270,000 active; AID 1460, 2008; note: potency is the fitted concentration of half-maximal effect; nearly all actives have a fitted effect of over 55% in size
Target sequence (P10636 561-689 P618L limits assumed): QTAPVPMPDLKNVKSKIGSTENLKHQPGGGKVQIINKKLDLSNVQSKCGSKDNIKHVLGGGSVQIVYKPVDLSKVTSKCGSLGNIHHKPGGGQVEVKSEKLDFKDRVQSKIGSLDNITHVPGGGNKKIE
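K18 P301L tau (15 uM + 0.24 uM Alexa 594-tagged), heparin 20 uM, NaOAc pH 7, 6 h 37 C; ThT 30 uM, 1 h RT, ex 450/em 510 nm.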
Sfp inh: qHTS Assay for Inhibitors of Bacillus subtilis Sfp phosphopantetheinyl transferase (PPTase). Potency, µM, without a hit: largest response in the series, negative = inhibition, most hits filed as inhibitors. 3.5% of 310,000 active. Biochemical Sfp PPTase activity, qHTS. 4'-phosphopantetheinyl transferase ffp (Bacillus subtilis), Q9F4F7. AID 1490, 2009;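 note: the enzyme is Sfp with the accession as filed and its product quenches rhodamine fluorescence; potency is the fitted concentration of half-maximal effect; 0% = enzyme reaction without inhibitor and -100% = no enzyme wells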
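Fluorescence-quenching assay with 15 nM Sfp, 5 uM rhodamine-CoA and 12.5 uM BHQ-2-labelled ybbR peptide in pH 7.6 Hepes/MgCl2 buffer. Enzyme was pre-incubated with compound for 15 min at room temperature. Rate was taken from the 30-min fluorescence change (525/598 nm).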
Tau fibril FP: qHTS for Inhibitors of Tau Fibril Formation, Fluorescence Polarization. Microtubule-associated protein tau (Homo sapiens), P10636. K18 P301L tau heparin fibrillization, Alexa594 FP, 6 h. Potency, µM (highest dose often 57.7 µM), for inactives: top-dose activity, negative = inhibition, actives largely listed as inhibitors. 0.39% of 280,000 active. AID 1468, 2008; note: potency is the fitted concentration of half-maximal effect; nearly all actives have a fitted effect of over 55% in size
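K18 P301L tau (15 uM unlabeled/0.24 uM Alexa 594-labeled, final) + compound + heparin 20 uM final; 100 mM NaOAc pH 7; 6 hr 37 C; ThT 30 uM final added, 1 hr RT; FP ex 555/em 632 nm.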
Tau fluor counter: Counterscreen qHTS for Inhibitors of Tau Fibril Formation, Fluorescence Polarization; tau K18 P301L Alexa594 fluorescence, heparin fibrillization; Potency, µM (highest dose often 57.7 µM), for inactives: at the top dose activity change, negative = decrease; 0.93% of 280,000 active; note: potency is the fitted concentration of half-maximal effect; nearly all actives have a fitted effect of over 55% in size
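Human tau K18 P301L (15 uM unlabeled, 0.24 uM Alexa 594-labeled) in 100 mM sodium acetate pH 7 with 20 uM heparin, 6 hr at 37 C. ThT 30 uM added, 1 hr ambient; Alexa 594 FP and total fluorescence read at 555/632 nm.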
Coupling enz: qHTS Assay for Inhibitors of Fructose-1,6-bisphosphate Aldolase from Giardia Lamblia: Coupling assay counterscreen. 0.67% of 290,000 active. activity change, negative = inhibition, % at 58.2 µM, hits read low. AID 2472, 2010. coupling enzyme system counterscreen, AmpLite Red fluorescence; in the data active = activity change below about -30%
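Counterscreen lacking aldolase: glyceraldehyde-3-phosphate coupling-enzyme reagent preincubated 10 min at RT with compound (at 57.5 uM final), then substrate/coupling system with AmpLite Red added; fluorescence read at 525/598 nm after 20 min RT.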
An asterisk follows results filed as active; ? = inconclusive; · = no result given; [ ] = dose if it differs, or a comment. Unless noted, calls come from the whole dose curve; as a rule, active = well fitted curve in the direction sought with a large enough effect; inconclusive = small, poorly fitted or top-dose-only effect, or another doubt; inactive = no such curve, though single readings can be large; an effect the other way counts as inactive or inconclusive. Unless noted, % is set by controls: 0 for no effect and ±100 for the full control effect.

SMILES	JMJD2E inh	Tau fibril ThT	Sfp inh	Tau fibril FP	Tau fluor counter	Coupling enz
COc1ccc2c(c1)CC/C(=C\c1ccc(C)o1)C2=O	?	·	44.7µM*	-17.8%	-33.8%	-16.3
CC(=O)c1cc(C(C)=O)c(C)nc1C	3.7%	-4.2%	5.3%	-4.8%	-0.4%	0.2
CCOC(=O)C1=C(N)N2C(=O)C(C)SC2=C(C(=O)OC)C1c1cccc(OC)c1 (stereo unspecified)	2.0%	-16.8%	-8.3%	3.1%	-22.2%	4.0
Cc1[nH]c2ccccc2c1C1(O)C(=O)N(Cc2ccccc2)c2ccc(Br)cc21 (stereo unspecified)	·	?	·	2.2%	11.2µM*[quencher]	·
CC(=O)Nc1ccc(OC(C)=O)cc1	·	·	-0.7%	·	·	·
C/C(CC(=O)NC1CCCCC1)=N\NC(=O)c1ccccn1	122.8%	-10.2%	89.1µM*	-7.2%	-12.9%	-3.5
Cc1cc(C(=O)COC(=O)c2ccc(N)c([N+](=O)[O-])c2)c(C)n1-c1ccc2c(c1)OCO2	-7.7%	?	-0.4%	1.8%	?	-2.8
CCN1C(=S)SC(=O)C1=C1C=C(C)OC(C)=C1	2.2%	?	6.9%	-7.1%	-13.7%	0.0
COc1cc(N(C)C)cc(CN(C)CCc2ccc([N+](=O)[O-])cc2)c1O	·	·	?	·	·	-54.3*
COc1ccc(C2=NN(C(=O)c3cccs3)C(c3ccc(OC)cc3)C2)cc1 (stereo unspecified)	?	-7.0%	?	3.0%	-22.4%	-1.9
O=C(Cn1nnc(-c2ccc(F)cc2)n1)OCC(=O)c1ccccc1	-15.9%	?	79.4µM*	-5.9%	-9.0%	2.1
COc1ccccc1N1CCN(C(=O)CSc2n[nH]c(-c3ccccc3Cl)n2)CC1	·	-10.2%	·	?	-14.3%	·
N#C/C(=C\c1ccncc1)c1nc2ccccc2o1	?	-17.1%	?	-4.1%	-11.9%	-1.3
Cc1[nH][nH]c(=O)c1C(c1ccc(-c2ccc(F)cc2)o1)c1c(C)[nH][nH]c1=O	30.8%	7.94µM*	?	?	-22.4%	-36.8*
O=C(O)Cc1sc(Nc2ccccc2)nc1-c1cccs1	-4.5%	?	50.1µM*	3.0%	?	6.9
CC1CN(c2snnc2C=C2C(=O)OC(C)(C)OC2=O)CC(C)O1 (stereo unspecified)	-18.2%	?	50.1µM*	-18.4%	-11.5%	-1.0
COc1ccccc1C1CC(c2cccs2)=Nc2ccccc2S1 (stereo unspecified)	-1.9%	?	50.1µM*	-10.0%	-26.6%	1.0
Cc1ccc(C)c(CNC(=O)c2ccc3c(c2)nc2n3CCCCC2)c1	·	-17.7%	·	-3.7%	-11.9%	·
CC1=NN(c2ccccc2)C(=O)/C1=C\c1cc(C)n(C)c1C	-24.5%	3.55µM*	-4.0%	?	-13.4%	-0.9
CCOC(=O)N1CCC(NC(=O)c2cnn(-c3ccc(C)cc3)c2-n2cccc2)CC1	·	-3.0%	·	-0.2%	0.4%	·
O=c1c2ccccc2nc(N/N=C/c2c(O)ccc3ccccc23)n1O	11.2µM*	11.2µM*	39.8µM*	4.4%	?	-21.8
CSc1nc(NCc2ccco2)c2sc3nc(C(C)C)c4c(c3c2n1)CC(C)(C)OC4	?	-4.2%	?	2.6%	-3.4%	-4.6
COc1ccc([C@H]2c3cc(OC)c(OC)cc3C[C@@H](C)[C@@H]2C)cc1OC	-3.3%	-14.3%	16.3%	-2.3%	-7.4%	4.3
Cc1c(NC(=O)/C(C#N)=C/c2ccc(-c3ccc(Cl)c(Cl)c3)o2)c(=O)n(-c2ccccc2)n1C	15.5%	15.8µM*	21.0%	8.1%	-16.6%	0.5
COC(=O)C1=C2SC(C)C(=O)N2C(N)=C(C#N)C1c1cc(OC)c(OC)c(OC)c1 (stereo unspecified)	-28.3%	-14.1%	35.5µM*	-9.2%	-7.8%	0.4
